Results filed as inconclusive are left out. Entries that show only a call come without a potency. The source made the active and inactive calls. Calls follow the shape of the dose curve; as a rule, active = well fitted inhibition curve with a large enough effect; inconclusive = small, poorly fitted or top-dose-only effect; inactive = flat fitted curve, though single readings scatter.
Potency is read from the fitted curve at half-maximal effect.

For the assay, the target named is Calcium and integrin-binding protein 1 (Homo sapiens) (UniProt Q99828). The assay can be described thus: Primary qHTS for Identification of Calcium Integrin Binding Protein 1 (CIB1) Competitor (AID 1508620). To be noted: CIB1-GST / FITC-alphaIIb peptide fluorescence polarization; series mostly up to 114 µM. The procedure, abridged: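 Fluorescence polarization competition: GST-tagged CIB1 (1 uM final) preincubated with compound 15 min at room temperature, then FITC-labelled alphaIIb peptide (100 nM final) added. After 15 min at room temperature, polarization read at Ex 480/Em 540.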
Chain of Calcium and integrin-binding protein 1 (Homo sapiens) (Q99828 whole entry, looked up): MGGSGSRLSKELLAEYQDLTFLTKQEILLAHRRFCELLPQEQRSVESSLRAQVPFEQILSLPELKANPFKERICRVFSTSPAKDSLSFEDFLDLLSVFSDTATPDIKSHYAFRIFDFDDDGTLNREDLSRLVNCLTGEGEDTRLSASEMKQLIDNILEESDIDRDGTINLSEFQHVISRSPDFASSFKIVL
A general note: Quantitative high-throughput screening tests each substance at several concentrations.
For `CC(C)(C)OC(=O)N1CCC(c2ccc(NCc3ccc(-c4ccc(C#N)cc4)o3)cc2)CC1`, the Potency entry was “inactive”.
Under `Cc1ccc(-c2nn3c(C)nnc3s2)cc1NCc1ccc(-c2cccc(Cl)c2)o1` stands “inactive”; under `Cc1ccc2nsnc2c1S(=O)(=O)Nc1cccc2cccnc12`, “inactive”; under `COc1ccc(O)c(C2Nc3ccccc3C(=O)N2Cc2ccccc2)c1` (centres undefined), “inactive”.
Then `Cc1cc(C)nc(NC(=S)N2CCN(c3nsc4ccccc34)CC2)c1`, with “inactive”; and `Cc1cc(C)nc(NC(=S)N2CCN(c3cc(Cl)cc(Cl)n3)CC2)c1`, with “inactive”; and `[O-][n+]1onc(-c2ccccc2)c1CO`, with “inactive”.
With `Cc1cc2c(s1)c1cnn(Cc3cc(F)ccc3F)c(=O)c1n2C`, the Potency result was “inactive”.
Under `O=Cc1c(-c2ccccc2)no[n+]1[O-]` stands 50.1 µM (active); under `Cc1cc2c(s1)c1cnn(Cc3c(C)cc(F)cc3C)c(=O)c1n2C`, “inactive”.
With `CC(C)(C)OC(=O)N1CCN(c2ccc(NCc3ccc(-c4ccc(C#N)cc4)nc3)cc2)CC1`, the Potency result was “inactive”.
Under `O=C1CCCC2=C1C1(CCC1)N=C(Nc1nc3ccccc3o1)N2` stands “inactive”; under `CC(C)c1ccccc1-c1ncc(N)c(NCc2ccc(-c3cccnc3)cc2)n1`, “inactive”.
Then `COc1ccc(NC(=O)c2cnn3c(-c4ccccc4)cc(C)nc23)cc1`, with “inactive”; and `COc1ccc(C2Nc3ccccc3C(=O)N2Cc2ccccc2)cc1OCc1ccc(NC(C)=O)cc1` (centres undefined), with “inactive”; and `N#Cc1c(-c2ccc(Br)cc2)no[n+]1[O-]`, with “inactive”.
Consider `Fc1cc(Nc2nc(-c3ccncc3)nc3ccccc23)ccc1-c1cccc(OC(F)(F)F)c1`, for which the Potency entry is “inactive”.
On to `COC(=O)c1ccccc1NC(=O)c1ccc(F)cc1F`, for which the Potency entry was “inactive”.
Under `COc1ccc(C2=Nn3c(nnc3-c3ccccc3O)SC2)c(OC)c1` stands “inactive”; under `COc1ccccc1-c1csc(N2CCC(C(N)=O)CC2)n1`, “inactive”.
Regarding `COc1cccc(NC(=S)N2CCN(c3ccc(C(F)(F)F)cc3[N+](=O)[O-])CC2)n1`, the Potency entry is “inactive”.
Turning to `COc1cccc(CNc2ccc(S(=O)(=O)Nc3cnc4ccccc4c3)cc2)c1O`, the Potency result was “inactive”.
Under `Fc1ccc(Nc2nc(-c3ccnc(N4CCCCC4)c3)nc3ccccc23)cc1F` stands “inactive”; under `O=C1CCCC2=C1C(c1[nH]ncc1Cl)N=C(Nc1nc3cc(Cl)ccc3o1)N2` (centres undefined), “inactive”; under `O=C(OCC#CCSc1nnc(-c2cccc3ccccc23)o1)c1ccc(Br)cc1`, “inactive”.
Consider `NC(=O)C1CCN(c2nc(-c3cccc(N)c3)cs2)CC1`, for which the Potency entry is “inactive”.
Turning to `C/C=C\C1=CCCC1Nc1ncnc2ccc(-c3c(C)noc3C)cc12` (centres undefined), the Potency result is “inactive”.
`COc1cccc(C2c3c(ncn(-c4ccccc4Br)c3=N)Oc3ccc4ccccc4c32)c1` (centres undefined): the Potency result was “inactive”.
Then `O=C1CCCC2=C1C(c1[nH]ncc1Cl)NC(=NCCc1ccccc1)N2` (centres undefined), with “inactive”; and `Cc1ccc(OCCn2c(CCNC(=O)c3cccc(C#N)c3)nc3ccccc32)cc1`, with “inactive”.
Turning to `COc1ccc(C2=Nn3c(nnc3-c3ccccc3Cl)SC2)cc1OC1CCCC1`, the Potency result was “inactive”.
For the compound `COC(=O)c1ccccc1NC(=O)c1ccccc1OC(F)F`, the Potency entry was “inactive”.
Consider `Cc1noc(C)c1-c1ccc2ncnc(NCc3ccc(Br)cc3)c2c1`, for which the Potency result is “inactive”.
Take `Cc1ccc(OCCn2c3c(c4ccccc42)CCN(C(=O)C2CCCCC2)C3)cc1`: the Potency result was “inactive”.
Consider `Cc1cc(CNc2ncnc3ccc(-c4ccc5c(c4)OCO5)cc23)c(C)o1`, for which the Potency entry was “inactive”.
For `Oc1ccc(CNc2ccc(C(F)(F)F)cc2Cl)c2cccnc12`, the Potency result is “inactive”.
As for `COc1ccccc1-c1nnc2n1N=C(c1c(OC)cccc1OC)CS2`, the Potency result was “inactive”.
Then `CC(=O)c1ccc(-c2csc3ncnc(Sc4nnnn4C)c23)cc1`, with “inactive”.
As for `CC(=O)N1CCN(c2ccc(NCc3ccc(C)cc3)cc2)CC1`, the Potency result is “inactive”.

The values above are taken from PubChem BioAssay (NCATS).
